Results on 25 molecules are retold here after PubChem BioAssay (NCATS).

Inconclusive results are not listed. Unmarked numbers belong to inactive results. Calls of active or inactive are those of the source. Calls come from the whole dose curve; as a rule, active = well fitted curve in the direction sought with a large enough effect; inconclusive = small, poorly fitted or top-dose-only effect, or another doubt; inactive = no such curve, though single readings can be large; an effect the other way counts as inactive or inconclusive. Square brackets hold non-standard residues; d marks the D form. Peptide text beside a SMILES is read from it. Ala(indol-2-yl) = N[C@@H](Cc1cc2ccccc2[nH]1)C(=O)O; Aib = CC(C)(N)C(=O)O

Assay [1] concerns the target Cellular tumor antigen p53 (Homo sapiens) (UniProt P04637). Put plainly: Primary qHTS for small molecule compounds that upregulate eGFP-tagged delta133p53alpha (in N-terminal) cells. (AID 2060322).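 For activation: cells pre-induced with doxycycline then dosed without doxycycline; series mostly up to about 56 µM; 0% = DMSO vehicle and 100% = reference activator.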 Note: nearly all actives have a fitted effect of over 75% in size. Note: potency is the fitted concentration of half-maximal effect. As to conditions: NCI-H358 eGFP-delta133p53alpha fluorescence, 24 h; activation: hits give high values. In outline: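 NCI-H358 cells pre-induced 24 h with 10 ng/ml doxycycline for eGFP-delta133p53alpha, plated dox-free and exposed 24 h at 37C to titrated compounds. Fixed, Hoechst-stained; gated GFP peak intensity by laser scanning cytometry, normalized to DMSO (0%) and 57.5 uM 5-azacytidine (100%).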
(In general: In qHTS, concentration-response curves come from the screen itself.)

Assay [2] deals with Aldehyde dehydrogenase, mitochondrial (Homo sapiens) (UniProt P05091). Put plainly: qHTS for Inhibitors of the Aldehyde Dehydrogenase Family (ALDH2) Primary screen (AID 2061308).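 Note: plate controls were vehicle for no effect and reference inhibitor for full effect; nearly all actives have a fitted effect of over 55% in size.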
Assay [3] deals with Retinaldehyde dehydrogenase 3 (Homo sapiens) (UniProt P47895). Put plainly: qHTS for Inhibitors of the Aldehyde Dehydrogenase Family (ALDH1A3) Primary screen (AID 2061315).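 Note: plate controls were DMSO vehicle for no effect and reference inhibitor for full effect.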

Sequence of Cellular tumor antigen p53 (Homo sapiens) (P04637 whole entry, looked up): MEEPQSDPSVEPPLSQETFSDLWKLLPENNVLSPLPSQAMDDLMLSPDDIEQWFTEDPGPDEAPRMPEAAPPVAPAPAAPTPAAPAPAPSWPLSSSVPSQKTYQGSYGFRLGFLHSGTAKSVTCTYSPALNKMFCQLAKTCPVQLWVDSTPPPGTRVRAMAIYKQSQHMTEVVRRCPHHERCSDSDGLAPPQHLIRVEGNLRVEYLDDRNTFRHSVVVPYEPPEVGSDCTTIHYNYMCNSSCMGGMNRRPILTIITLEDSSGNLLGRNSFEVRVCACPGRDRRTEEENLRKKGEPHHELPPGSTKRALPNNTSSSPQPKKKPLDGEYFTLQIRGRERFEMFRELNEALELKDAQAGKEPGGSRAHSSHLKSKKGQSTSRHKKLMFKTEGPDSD

For the molecule `COC(=O)C1=COC(C)C2CN3CCC4(C(=O)Nc5ccccc54)C3CC12` (stereo not given), the activation in assay [1] is 11.5%. In addition, the Potency result in assay [2] and in assay [3] was “inactive” in each case.

As for `COc1cc(O)c2c(c1)/C=C/C[C@@H](O)[C@@H](O)C(=O)CCC[C@H](C)OC2=O`, the activation in assay [1] is -12.2%. Further, the Potency result in assay [2] and in assay [3] was “inactive” in each case.

As to `COC1CC(=O)C23C(=O)NC(CC(C)C)C2C(C)=C(C)C(OO)C3/C=C(\C)CCC(O)C1O` (stereo not given), the activation in assay [1] is -4.58%. For the same molecule, the Potency entry in assay [2] and in assay [3] was “inactive” each time.

Take `CC12CCC3C(CCC4(O)CC(O)CCC34C=O)C1(O)CCC2C1=CC(=O)OC1` (stereo not given): in assay [1], the Potency was 10.7 µM (active). The Potency entry in assay [2] and in assay [3] was “inactive” throughout.

Take `C=C1C(=O)OC2/C=C(\COO)CC/C=C(\COC(C)=O)CC(OC(=O)C(C)CC)C12` (stereo not given): the Potency in assay [1] was 9.28 µM (active). In addition, the Potency entry in assay [2] and in assay [3] was “inactive” in each case.

`CC[C@@H](C)[C@H]1C(=O)O[C@H](C(C)C)C(=O)N(C)[C@@H](C(C)C)C(=O)O[C@H](C(C)C)C(=O)N(C)[C@@H](C(C)C)C(=O)O[C@H](C(C)C)C(=O)N1C`: in assay [1], the activation was -17.6%. Also, the Potency entry in assay [2] and in assay [3] was “inactive” each time.

As for `CC(C)=C1CC[C@]23CO[C@H](C2)[C@@](O)(C(=O)O)CCC13` (stereo not given in full), the activation in assay [1] was -4.58%. In addition, the Potency result in assay [2] and in assay [3] was “inactive” each time.

For `COC1CC(O[C@H]2CC[C@]3(C=O)C4CC[C@]5(C)[C@@H](C6=CC(=O)OC6)CC[C@]5(O)[C@@H]4CC[C@@H]3C2)OC(C)C1O[C@@H]1O[C@H](CO)[C@@H](O[C@@H]2O[C@H](CO)[C@@H](O)[C@H](O)[C@H]2O)[C@H](O)[C@H]1O` (stereo not given in full), the Potency in assay [1] was 3.21 µM (active). Also, the Potency entry in assay [2] and in assay [3] was “inactive” each time.

In the case of `CC(C)(NC(=O)[C@@H](N)Cc1ccc(O)cc1)C(=O)N[C@@H](Cc1cc2ccccc2[nH]1)C(=O)N[C@@H](Cc1ccccc1)C(=O)O` (H-Y[Aib][Ala(indol-2-yl)]F-OH), the activation in assay [1] is 7%. Also, the values for the activity change, negative = inhibition in assay [2] and in assay [3] were -1.78% [at 11.2 µM] and -10.2% [at 11.2 µM], respectively.

For the molecule `CC1C/C=C/C(O)C(O)CC/C=C/c2cc(O)cc(O)c2C(=O)O1` (stereo not given), the activation in assay [1] is -10.7%. In addition, the Potency result in assay [2] and in assay [3] was “inactive” throughout.

Regarding `CCCCOC(=O)c1ccnc2cc(C(OCCN3CCCCC3)c3ccccc3Cl)sc12` (stereo not given), the activation in assay [1] was 25.7%. The Potency entry in assay [2] and in assay [3] was “inactive” in each case.

Regarding `CC(=O)OC[C@]12C[C@H](OC(=O)CC(C)C)C(C)=C[C@H]1O[C@@H]1[C@H](O)C[C@@]2(C)[C@]12CO2`, the Potency in assay [1] is 3.7 µM (active). The Potency entry in assay [2] and in assay [3] was “inactive” throughout.

Take `OCc1nnc2n1-c1ccc(Cl)cc1C(c1ccccc1Cl)=NC2`: the activation in assay [1] was -3.67%. Further, the Potency entry in assay [2] and in assay [3] was “inactive” throughout.

With `CCOC(=O)c1ccnc2cc(C(OCCN3CCCCC3)c3ccccc3Cl)sc12` (stereo not given), the activation in assay [1] is -5.67%. The Potency result in assay [2] and in assay [3] was “inactive” throughout.

As for `Cc1ccccc1C1=CCN(C)CC1`, the activation in assay [1] was 1.67%. Also, the Potency entry in assay [2] and in assay [3] was “inactive” each time.

For the molecule `CN(CC[C@H](N)CC(=O)N[C@H]1C=C[C@@H](n2ccc(N)nc2=O)O[C@@H]1C(=O)O)C(=N)N`, in assay [1], the activation is 7.14%. The figures for the activity change, negative = inhibition in assay [2] and in assay [3] were -3.48% [at 11.2 µM] and 7.62% [at 11.2 µM], respectively.

With `CN1C[C@@H]2CN(c3ccc(-c4ccccc4)nn3)C[C@@H]2C1`, in assay [1], the activation was 14.3%. The Potency result in assay [2] and in assay [3] was “inactive” throughout.

`CC[C@@H]1/C=C/C=C/C[C@H](C)C(O)[C@](C)(O)C(=O)[C@H](C)C(O)[C@H](C)C(=O)[C@H](C)[C@@H](O)[C@H](C)/C=C/C(=O)O[C@H]2[C@@H](C)[C@@H](CC1)O[C@]1(O[C@H](C[C@H](C)O)[C@H](C)CC1=O)[C@@H]2C` (stereo not given in full): the activation in assay [1] is -12.2%. Moreover, the Potency result in assay [2] and in assay [3] was “inactive” throughout.

On to `CC1=CC2OC3[C@H](O)C[C@@](C)([C@]34CO4)[C@@]2(CO)[C@H](O)C1=O` (stereo not given in full), for which the Potency in assay [1] is 23.9 µM (active). The Potency entry in assay [2] and in assay [3] was “inactive” throughout.

On to `COC(=O)C1(C)CCC(O)C2(C)c3c(O)cc(C(C)C)cc3C(O)C(OC(C)=O)C12` (stereo not given), for which the activation in assay [1] is -9.16%. The Potency entry in assay [2] and in assay [3] was “inactive” each time.

As to `C[C@@H]1O[C@@H](O[C@H]2CC[C@@]3(C)C(CC[C@@H]4C3CC[C@]3(C)[C@@H](C5=CC(=O)OC5)CC[C@]43O)C2)[C@H](O)[C@H](O)[C@H]1O` (stereo not given in full), in assay [1], the Potency is 1.65 µM (active). For the same molecule, the Potency entry in assay [2] and in assay [3] was “inactive” each time.

Take `O=C(N[C@H]1N=C(c2ccccc2F)c2cccc3c2N(CC3)C1=O)c1cc2ccccc2[nH]1`: the activation in assay [1] was 6.33%. The Potency result in assay [2] and in assay [3] was “inactive” each time.

As to `COc1ccc(CN(C(=O)[C@@H](N)Cc2c(C)cc(C(N)=O)cc2C)[C@@H](C)c2ncc(-c3ccccc3)[nH]2)cc1C(=O)O`, the activation in assay [1] was 12.3%. In addition, the Potency result in assay [2] and in assay [3] was “inactive” in each case.

In the case of `C[C@]12CC[C@H](O)C[C@H]1CC[C@@H]1[C@@H]2[C@H](O)C(=O)[C@]2(C)[C@@H](c3ccc(=O)oc3)CC[C@]12O`, the Potency in assay [1] is 0.19 µM (active). Besides, the Potency result in assay [2] and in assay [3] was “inactive” each time.

Regarding `CCCCn1cc(C(=O)c2cccc3ccccc23)c2ccccc21`, the activation in assay [1] was 0.955%. In addition, the Potency entry in assay [2] and in assay [3] was “inactive” each time.
